Results taken from publication PMC4336329 (PLoS ONE, 2015).
The whole screen tested about 310,000 compounds, of which about 2,200 (0.71%) showed an effect of 50% or more. The effect is printed as a negative number. Many of the other results were omitted from the sample, so strong results are more common in it than they were.

These molecules were tested against human ether-à-go-go-related gene (hERG) potassium channel (human, UniProt Q12809) (assay: primary screen, population patch clamp on CHO cells stably expressing hERG; higher = less effect of the substance).
Sequence of human ether-à-go-go-related gene (hERG) potassium channel (Q12809 whole entry, looked up): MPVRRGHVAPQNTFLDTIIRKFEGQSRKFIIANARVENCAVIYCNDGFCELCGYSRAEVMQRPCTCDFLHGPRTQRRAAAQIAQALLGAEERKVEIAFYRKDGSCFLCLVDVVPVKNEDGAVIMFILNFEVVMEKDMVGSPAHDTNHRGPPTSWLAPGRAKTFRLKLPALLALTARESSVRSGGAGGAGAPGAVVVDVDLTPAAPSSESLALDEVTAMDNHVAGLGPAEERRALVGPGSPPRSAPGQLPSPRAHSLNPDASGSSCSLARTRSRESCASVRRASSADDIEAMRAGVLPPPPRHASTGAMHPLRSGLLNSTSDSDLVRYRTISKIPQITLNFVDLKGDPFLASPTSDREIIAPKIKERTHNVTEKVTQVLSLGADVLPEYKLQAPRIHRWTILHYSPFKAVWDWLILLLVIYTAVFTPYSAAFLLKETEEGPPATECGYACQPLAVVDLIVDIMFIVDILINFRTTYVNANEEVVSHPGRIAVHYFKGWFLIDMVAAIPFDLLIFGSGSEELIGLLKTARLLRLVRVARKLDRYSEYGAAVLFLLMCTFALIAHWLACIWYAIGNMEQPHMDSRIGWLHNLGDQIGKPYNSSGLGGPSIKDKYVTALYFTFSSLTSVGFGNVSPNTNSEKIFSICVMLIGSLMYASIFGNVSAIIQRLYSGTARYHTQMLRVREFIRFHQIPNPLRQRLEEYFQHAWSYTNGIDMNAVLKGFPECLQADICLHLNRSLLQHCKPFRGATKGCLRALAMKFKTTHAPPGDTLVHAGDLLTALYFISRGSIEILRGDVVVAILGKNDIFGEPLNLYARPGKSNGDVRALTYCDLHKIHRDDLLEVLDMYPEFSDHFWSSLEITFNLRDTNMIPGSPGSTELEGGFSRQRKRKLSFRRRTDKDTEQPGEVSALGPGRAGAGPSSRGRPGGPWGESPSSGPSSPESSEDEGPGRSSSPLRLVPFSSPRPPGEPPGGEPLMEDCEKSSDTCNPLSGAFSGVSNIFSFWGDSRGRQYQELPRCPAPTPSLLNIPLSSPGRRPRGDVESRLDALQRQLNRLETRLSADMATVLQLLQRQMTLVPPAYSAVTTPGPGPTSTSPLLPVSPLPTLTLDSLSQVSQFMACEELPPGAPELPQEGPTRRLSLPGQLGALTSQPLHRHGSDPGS

Row | Compound | hERG current change (%, negative = inhibition) at 1uM [%]
1 | CCCC/C(O)=C/c1nc2ccccc2[nH]c1=O | 1.79
2 | O=C(CN1CCN(C(=O)C2COc3ccccc3O2)CC1)Nc1ccccc1 (stereo not drawn) | -22.5
3 | O=C(O)CC(c1cccc(O)c1)N1Cc2ccccc2C1=O (stereo not drawn) | 12
4 | O=C(CN1CCN(Cc2ccccc2)CC1)Nc1ccccc1-c1ccccc1 | -39.6
5 | O=C(Oc1ccc(C(=S)N2CCOCC2)cc1)c1ccccc1 | 28.6
6 | NC(=O)CC(NC(=O)Cc1cccc2ccccc12)c1ccc(NCCCN2CCCC2=O)c([N+](=O)[O-])c1 (stereo not drawn) | 8.49
7 | O=C(COc1ccc(-n2ccnc2)cc1)Nc1cccc(Cl)c1 | -3.13
8 | O=C(c1cccc(C(F)(F)F)c1)C1CCCN(Cc2cccn2-c2ccccn2)C1 (stereo not drawn) | -90.4
9 | CCOC(=O)C1(CCCc2ccccc2)CCN(C2CCC2)CC1 | -57.1
10 | Cc1cc(C)c(S(=O)(=O)N2CCCCC2CCNC(=O)C(=O)NCCN2CCOCC2)c(C)c1 (stereo not drawn) | 6.75
11 | CCn1c(SCC(=O)Nc2ccccc2)nc2nc3c(cc2c1=O)COC(C)(C)C3 | -12.4
12 | CCCn1c2ccc(C)cc2c2nnc(SCCN3CCOCC3)nc21 | 19
13 | COc1ccc(-n2cc(-c3ccc(OC(F)F)cc3)[n+]3c2CCCCC3)cc1.[Br-] | -52.9
14 | O=C(CSc1nn(-c2ccc(F)cc2)c(=S)s1)NCC1CCCO1 (stereo not drawn) | -2.14
15 | CCN1C(=C(C#N)C#N)C=Cc2cc(C)ccc21 | 14.9
16 | COc1ccc(/C=N/NC(=O)c2ccncc2)cc1CN1CCOCC1 | 6.59
17 | CC(C)c1ccc(-c2nc(N3CCCCCC3)nc3n[nH]c(N)c23)cc1 | 10.2
18 | O=c1nc2ccccc2c2n1CC(CN1CCN(c3ccc(F)cc3)CC1)N2 (stereo not drawn) | -65.6
19 | CCCn1ncc(CN2CCC(n3nccc3NC(=O)c3ccccc3OC)CC2)c1C | -73.2
20 | O=c1cc(NCc2ccco2)c2ccccc2o1 | 11.6
21 | Cc1ccccc1S(=O)(=O)N1[C@@H](c2ccc(F)cc2)C(C(=O)O)=CC[C@H]1c1ccc(Cl)cc1 | 8.27
22 | Cc1ccccc1C(=O)c1cccn1CC(=O)NCCCN1CC(C)CC(C)C1 (stereo not drawn) | -59

Row | Compound | hERG current change (%, negative = inhibition) at 1uM [%]
23 | CN(C)C(=O)/C(=C/c1ccc(-c2cccc([N+](=O)[O-])c2)o1)NC(=O)c1ccccc1 | 5.68
24 | CN1CCCN(CC(O)COCc2cccs2)CC1 (stereo not drawn) | 5.43
25 | CN(C)S(=O)(=O)N1CCN(c2ccc([N+](=O)[O-])cc2)CC1 | -60.5
26 | COc1ccc(CCN(C)CC(O)COc2ccc(C(C)=O)cc2OC)cc1OC (stereo not drawn) | 8.67
27 | Cn1c(=O)[nH]c(=O)c2c1nc(CN1CCN(Cc3ccccc3)CC1)n2CC(N)=O | 6.48
28 | Cc1cccc(NC(=O)Nc2ccc3c(c2)OCO3)n1 | 15.6
29 | COc1ccc(-n2c(-c3ccc(Br)cc3)c[n+]3c2CCCCC3)cc1.[Br-] | -24.6
30 | O=C(COC(=O)CCS(=O)(=O)c1ccccc1)Nc1ccccc1 | 0.18
31 | CCOC(=O)N1CCN(Cc2cn[nH]c2-c2ccc(-c3ccccc3)cc2)CC1 | 7.03
32 | N=c1c(C(=O)NCC2CCCO2)cc2c(=O)n3ccccc3nc2n1C1CCCCC1 (stereo not drawn) | -79.2
33 | CC(C)(C)c1nc2ccccc2[nH]1 | 10.8
34 | Cn1nnnc1Sc1ncnc2scc(-c3cccc(S(C)(=O)=O)c3)c12 | 12.6
35 | Cl.Nc1ccc(N2CCN(CCCCN3C(=O)C4CCCN4C3=O)CC2)cc1.O (stereo not drawn) | 18.3
36 | COc1ccc(C[C@H]2CN3C(=NC[C@@H]3C)N2CCNC(=O)CCC2CCCCC2)cc1 | -63.7
37 | Cc1cc(Br)c2nc3c(c(C(=O)O)c2c1)CCCCC3 | 7.18
38 | O=C(CN1CCN(c2ccccc2)CC1)Nc1ccc(OCc2ccccc2)cc1 | 13.4
39 | CCOC(=O)C1(CCc2ccccc2)CCN(Cc2csc(C(C)=O)c2)CC1 | -33.6
40 | Cc1nc2nc(N)nn2c(C)c1C/C=C/c1ccccc1 | 2.83
41 | COc1ccccc1-c1nc2n(n1)C(c1cccs1)C(C(=O)Nc1cccnc1)=C(C)N2 (stereo not drawn) | 0.0177
42 | CCC(NS(=O)(=O)c1cccs1)c1ccc(C)cc1 (stereo not drawn) | 8.69
43 | Nc1ccccc1SCC1CSc2nc3ccccc3c(=O)n21 (stereo not drawn) | -7.26
44 | CC1CC(C)CN(c2nc3c(c(=O)n(C)c(=O)n3C)n2C)C1 (stereo not drawn) | 11.1

Row | Compound | hERG current change (%, negative = inhibition) at 1uM [%]
45 | CCC(CCC(=O)Nc1ccn(-c2ccccc2)n1)C(=O)O (stereo not drawn) | 7.09
46 | O=C(Cc1ccc(Cl)cc1)NCC(=O)N1CCCCCC1 | 4.89
47 | CC(OC(=O)CCCC(=O)Nc1ccc(F)cc1)C(=O)c1ccccc1 (stereo not drawn) | 12.7
48 | O=C(NCCCCc1ccccc1)C12CN(Cc3ccccc3)CC1C(c1cccc([N+](=O)[O-])c1)=NO2 (stereo not drawn) | 10.9
49 | CCOc1ccc(CN2CCN(CC3=Cc4cccc(OC)c4OC3)CC2CCO)cc1 (stereo not drawn) | -71.4
50 | O=c1c(C=NCCCn2ccnc2)c(-c2ccccc2)[nH]n1-c1nc2ccccc2s1 | -26.9
51 | CCn1ncc(NC(=S)NCCc2ccccc2)c1C(N)=O | 2.4
52 | Cc1cc(=O)oc2cc(OCC(=O)N3CCCC3)c(Cl)cc12 | 1.63
53 | Cc1cc(C)n2c(SCC(=O)NC3CCCC(C)C3C)nnc2n1 (stereo not drawn) | 12.4
54 | O=C(CCl)NN=C(c1ccccc1)c1ccccc1 | 5.28
55 | COCCN1Cc2cc3cc(C)ccc3nc2SC1=Nc1ccc(OC)cc1 | 9.8
56 | Cc1cc(=O)n2nc(N3CCCC(C(=O)NCCC4=CCCCC4)C3)sc2n1 (stereo not drawn) | -4.44
57 | Fc1ccc(-n2cc(CNCCc3cccnc3)c(-c3ccccc3Cl)n2)cc1 | -10
58 | Cn1c(=O)oc2cc(S(=O)(=O)NCCN3CCN(c4ccccc4F)CC3)ccc21 | 3.83
59 | Cl.OC(CN1C2=NCCN2c2ccccc21)c1ccc2c(c1)OCO2 (stereo not drawn) | -27.7
60 | Cn1c(CCNC(=O)c2ccccc2F)nnc1SCc1nc2ccccc2c(=O)[nH]1 | 11.4
61 | Cc1cc(NC(=O)c2ccc(Cl)cc2)n(-c2ccccc2)n1 | 13.6
62 | Cc1ccccc1CC1(CO)CCCN(C(=O)c2cc(Cl)ccc2F)C1 (stereo not drawn) | 14.5
63 | O=C(NCCO)/C(=C/c1cccc([N+](=O)[O-])c1)NC(=O)c1ccco1 | 9.43
64 | N=C(N)Cc1ccccc1Sc1ccccc1.O=C(O)/C=C\C(=O)O | 5.87
65 | COc1ccc(N2CCN(C(=O)c3ccc(C)c(NC(=O)c4ccco4)c3)CC2)cc1 | -53.7
66 | CCN(CC(=O)NCc1ccc(F)cc1)C(=O)c1ccc(Cl)cc1 | -2.66

Row | Compound | hERG current change (%, negative = inhibition) at 1uM [%]
67 | Cc1cccc(-n2ncc3c(NC(C)C)ncnc32)c1 | 12.7
68 | CCN(CC)CCn1c(=N)n(CC(O)c2ccco2)c2ccccc21.Cl (stereo not drawn) | -54.6
69 | Cc1ccc2nc3c(cc(C(=O)NCCc4ccccc4)c(=N)n3CCN3CCOCC3)c(=O)n2c1 | -82.9
70 | Cc1ccc(C(=O)ON=C2CCN(c3ccc([N+](=O)[O-])cc3)CC2)cc1 | -21.2
71 | Cc1c(C(=O)c2ccccc2)c(=O)n(C)c(=O)n1C | 9.65
72 | COc1ccccc1CCNC(=O)c1ccc(OC)c(OC2CCN(C(C)C)CC2)c1 | -4.22
73 | CCCc1cc(C(=O)N2CCCC(N3CCN(c4ccccc4C)CC3)C2)n(C)n1 (stereo not drawn) | 3.48
74 | Cc1cc(O)c(C(C)C)cc1NS(=O)(=O)c1ccccc1 | 10.4
75 | OCCC1CN(Cc2cnc(-c3ccc(Cl)cc3)nc2)CCN1C1CCCCC1 (stereo not drawn) | -31.1
76 | COc1ccc(CN2CCN(Cc3cccc4nonc34)CC2CCO)c(C)c1C (stereo not drawn) | -7.13
77 | COc1ccc(CCC(C)NCCc2ccc(Cl)cc2Cl)cc1 (stereo not drawn) | -50.1
78 | COc1ccc(OC)c(N/C(N)=N/c2nc(C)cc(C)n2)c1 | -26.5
79 | CC1CCCCN1CCNC(=O)CCc1nnc2n(Cc3ccccc3)c(=O)c3ccccc3n12 (stereo not drawn) | -8.67
80 | O=C1CCC(C(=O)N2CCC(CO)(Cc3ccc(Cl)cc3)CC2)=NN1 | 2.9
81 | CCOC(=O)N1CCN(CC(=O)Nc2ccc(C)cc2)CC1 | 6.17
82 | COc1cccc(CN2CCN(C(=O)COc3ccc4ccccc4c3)CC2)c1 | 10.5
83 | N=c1c2c(-c3ccccc3)c(-c3ccccc3)oc2ncn1CCCN1CCOCC1 | -84.5
84 | Cc1cccc2c1-c1sc(C(=O)NCCCN3CCC(C)CC3)cc1CO2 | -5.27
85 | CCOc1ccc(S(=O)(=O)N(CC(=O)NCc2cccnc2)c2ccc(C)cc2)cc1 | -52.4
86 | O=C(c1nc2ccccn2c1CN1CCC(Cc2ccccc2)CC1)N1CCCC1 | -54.2
87 | O=C(NCC(c1ccco1)N1CCc2ccccc2C1)c1ccc([N+](=O)[O-])cc1 (stereo not drawn) | -7.15
